# Laboratory results taken from PubChem BioAssay.
# Active and inactive are the calls of the source. Unless noted, no rule for the calls is given here.
# Columns and labels:
# [1] = HepG2 liver cancer cell viability effects, profiling panel, resazurin fluorescence, 24 h, PK04 Diversity Set (AID 1172); settings: higher = more signal
# [2] = basal S. cerevisiae growth modulation, no modifier, primary screen, OD600, strain BY4716, 24 h, basal condition (AID 1173); settings: OD600, 24 h, higher = more signal, called active from +8 up or from −8 down
# [3] = MM1S myeloma cell viability, profiling panel, resazurin fluorescence, basal, 24 h, PK04 Diversity Set (AID 1174); settings: higher = more signal, called active from +8 up or from −8 down;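 also: MM1S multiple myeloma cell line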
# [4] = target: Dihydroorotate dehydrogenase (quinone), mitochondrial (Plasmodium falciparum (isolate 3D7)) (UniProt Q08210); assay: PfDHODH enzyme inhibitors, primary screen, biochemical, C-terminal His tag, absorbance 600 nm (AID 1175); settings: DCIP absorbance 600 nm, higher = more signal, called active from +8 up or from −8 down;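 also: recombinant parasite enzyme with a five histidine tag at its C terminus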
# [5] = P. aeruginosa biofilm formation inhibitors, primary screen, strain PAO1, LB-PBS medium, absorbance 600 nm (AID 1176); settings: P. aeruginosa PAO1 growth/biofilm, A600, 12 h; higher = more signal
# [6] = S. cerevisiae RM11-1a growth modifiers, primary screen, strain RM11-1a, OD600, basal, 24 h (AID 1177); settings: OD600, 24 h, higher = more signal, called active from +8 up or from −8 down;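 also: cultures grown under basal conditions with no added stressor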
# [7] = E. coli acrAB mutant growth effects, primary screen, E. coli filamentation inducers, strain DRC39, OD650, 24 h (AID 1178); settings: higher = more signal, called active from +8 up or from −8 down;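 also: growth measured as culture turbidity by optical density at 650 nm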
# [8] = E. coli acrAB mutant growth effects, primary screen, E. coli filamentation inducers, strain DRC39, OD650, 48 h (AID 1179);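 also: screen aims at cell division blockers that make cells filament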; settings: E. coli DRC39 delta-acrAB growth, higher = more signal, called active from +8 up or from −8 down
# [9] = RPMI8226 myeloma cell viability, profiling panel, resazurin fluorescence, basal, 24 h, PK04 Diversity Set (AID 1180); settings: higher = more signal;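 also: RPMI8826 multiple myeloma cell line at 5000 cells per well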
# [10] = target: E3 ubiquitin-protein ligase XIAP (Homo sapiens) (UniProt P98170); assay: XIAP binders, primary screen, biophysical, small-molecule microarray, fluorescence 635 nm (AID 1181); settings: small-molecule microarray binding, higher = more signal;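 also: score merges 667 nm emission and signal to noise over triplicate slides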
# [11] = tested on: XIP peptide (Xip251-270) binding; assay: small-molecule binders of XIP peptide, primary screen, biochemical, small-molecule microarray, fluorescence 635/667 nm, 0.1 µg/mL protein (AID 1182); settings: fluorescent protein binding, 635 nm, higher = more signal, called active from +8 up or from −8 down
# XIP peptide (Xip251-270) = assay: small-molecule binders of XIP peptide, primary screen, biochemical, small-molecule microarray, fluorescence 635/667 nm, 0.5 µg/mL protein (AID 1183); settings: small-molecule microarray binding, fluorescence 635 nm; higher = more signal
# [12] = Plasmodium falciparum growth inhibition, primary screen, strain 3D7, DAPI fluorescence, 100 nL (AID 1184);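 also: parasites grown inside human red blood cells in medium with human serum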; settings: P. falciparum 3D7 growth, 3 d, higher = more signal
# [13] = target: Homeobox protein Hox-A13 (Mus musculus) (UniProt Q62424); assay: inhibitors of HoxA13-DNA binding, primary screen, biochemical, fluorescence polarization, labeled oligonucleotide (AID 1185); settings: 15 min, higher = more signal, called active from +8 up or from −8 down
# [14] = inhibitors of hydroxyurea-induced Chk1 phosphorylation, primary screen, imaging, HeLa, phospho-Chk1 antibody, percent positive cells (AID 1186); settings: hydroxyurea-induced phospho-Chk1 immunofluorescence imaging, higher = more signal
# [15] = inhibitors of hydroxyurea-induced Chk1 phosphorylation, primary screen, imaging, HeLa, phospho-Chk1 nuclear intensity (AID 1187); settings: hydroxyurea-induced phospho-Chk1 immunofluorescence imaging, higher = more signal
# Chain of Homeobox protein Hox-A13 (Mus musculus) (Q62424 whole entry, looked up): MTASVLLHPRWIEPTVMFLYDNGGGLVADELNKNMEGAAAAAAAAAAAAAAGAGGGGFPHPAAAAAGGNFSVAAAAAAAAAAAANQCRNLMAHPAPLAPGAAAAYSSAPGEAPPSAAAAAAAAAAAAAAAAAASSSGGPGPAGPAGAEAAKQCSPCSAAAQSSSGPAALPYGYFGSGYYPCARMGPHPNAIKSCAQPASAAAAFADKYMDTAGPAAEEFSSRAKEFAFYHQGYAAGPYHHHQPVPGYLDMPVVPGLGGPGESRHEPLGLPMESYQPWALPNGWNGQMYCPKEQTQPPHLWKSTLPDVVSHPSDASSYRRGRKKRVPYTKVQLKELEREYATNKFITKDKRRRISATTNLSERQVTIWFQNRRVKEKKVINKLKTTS
# Chain of E3 ubiquitin-protein ligase XIAP (Homo sapiens) (P98170 whole entry, looked up): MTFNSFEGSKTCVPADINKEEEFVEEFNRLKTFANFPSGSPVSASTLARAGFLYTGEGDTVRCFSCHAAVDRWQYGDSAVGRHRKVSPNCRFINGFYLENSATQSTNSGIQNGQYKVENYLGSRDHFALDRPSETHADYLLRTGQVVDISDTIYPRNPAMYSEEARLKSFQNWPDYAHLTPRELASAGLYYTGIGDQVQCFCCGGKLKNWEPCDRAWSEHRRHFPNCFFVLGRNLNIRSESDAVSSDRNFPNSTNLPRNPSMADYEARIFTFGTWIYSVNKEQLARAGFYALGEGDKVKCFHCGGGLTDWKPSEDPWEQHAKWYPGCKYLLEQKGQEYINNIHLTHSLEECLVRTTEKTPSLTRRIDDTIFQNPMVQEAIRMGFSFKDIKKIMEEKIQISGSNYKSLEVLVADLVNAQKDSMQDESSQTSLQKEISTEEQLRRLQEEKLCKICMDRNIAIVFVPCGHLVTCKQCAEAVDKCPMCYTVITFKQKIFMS
# Chain of Dihydroorotate dehydrogenase (quinone), mitochondrial (Plasmodium falciparum (isolate 3D7)) (Q08210 whole entry, looked up): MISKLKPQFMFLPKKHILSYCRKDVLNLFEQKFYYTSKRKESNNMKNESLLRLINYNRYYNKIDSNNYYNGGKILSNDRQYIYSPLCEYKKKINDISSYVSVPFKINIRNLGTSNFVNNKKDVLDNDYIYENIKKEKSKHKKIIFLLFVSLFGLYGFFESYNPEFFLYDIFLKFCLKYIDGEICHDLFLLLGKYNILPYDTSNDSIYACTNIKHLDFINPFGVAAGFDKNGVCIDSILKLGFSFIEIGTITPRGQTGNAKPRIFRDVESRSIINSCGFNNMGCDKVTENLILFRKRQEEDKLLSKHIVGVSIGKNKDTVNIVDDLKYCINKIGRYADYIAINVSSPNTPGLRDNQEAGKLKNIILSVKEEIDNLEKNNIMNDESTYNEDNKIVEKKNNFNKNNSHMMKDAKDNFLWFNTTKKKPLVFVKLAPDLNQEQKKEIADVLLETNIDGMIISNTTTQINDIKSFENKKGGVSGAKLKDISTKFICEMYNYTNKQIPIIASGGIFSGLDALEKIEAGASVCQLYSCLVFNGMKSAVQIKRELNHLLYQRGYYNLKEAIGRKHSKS
SMILES,z-score [1],z-score [2],z-score [3],composite z-score [4],z-score [5],z-score [6],z-score [7],z-score [8],z-score [9],composite z-score [10],composite z-score [11],composite z-score (XIP peptide (Xip251-270)),z-score [12],z-score [13],z-score [14],z-score [15]
COc1ccccc1CN1C(=O)c2ccccc2[C@@H](C(=O)NCCCN(C)C)[C@@H]1c1ccc(CO)cc1,0.619,-1.37 (inactive),1.22 (inactive),0.0824 (inactive),0.292 (inactive),-0.942 (inactive),0.65 (inactive),1.37 (inactive),1.09,-0.0426,-0.0888 (inactive),0.66,-2.34,3.27 (inactive),-0.343 (inactive),-0.136 (inactive)
COc1ccc(CCNC(=O)[C@@]2(Sc3ccc(C)cc3)CC(=O)N(C(C)C)[C@@H]2c2ccc(CO)cc2)cc1,-0.335,0.748 (inactive),-0.416 (inactive),0.557 (inactive),0.745 (inactive),1.06 (inactive),-0.252 (inactive),-0.602 (inactive),-0.218,0.0132,0.117 (inactive),0.66,-0.302,-3.28 (inactive),0.0372 (inactive),-0.0512 (inactive)
C=CC[C@@]12N=C(c3ccc(OCCCO)cc3)O[C@@H]1c1ccccc1N(Cc1ccccc1)C2=O,0.157,-0.848 (inactive),-2.58 (inactive),-0.162 (inactive),0.469 (inactive),0.632 (inactive),1.48 (inactive),0.666 (inactive),-2.37,0.322,0.799 (inactive),0.797,-2.42,-2.23 (inactive),0.0198 (inactive),0.552 (inactive)
COC(=O)[C@@]1(Cc2ccccc2CN=[N+]=[N-])COC(c2ccc(OCCCO)cc2)=N1,-0.639,-5.02 (inactive),-1.75 (inactive),0.37 (inactive),1.07 (inactive),0.593 (inactive),0.544 (inactive),-0.74 (inactive),-0.39,-0.0582,1.31 (inactive),0.871,-1.3,-4.77 (inactive),-0.184 (inactive),0.0494 (inactive)
Cc1c(NC(=O)/C(C#N)=C/c2ccc(Cl)cc2)c(=O)n(-c2ccccc2)n1C,0.244,-0.429 (inactive),0.103 (inactive),-2.14 (inactive),0.888 (inactive),-0.704 (inactive),1.43 (inactive),1.5 (inactive),-0.345,-0.0871,0.773 (inactive),0.876,0.468,-3.94 (inactive),-0.0496 (inactive),-0.246 (inactive)
C=C(COC)/C(=C/C[C@H](OC(=O)c1ccncc1)c1cccc(OCCO)c1)c1cnc2ccccc2c1,0.123,0.14 (inactive),-1.24 (inactive),-5.24 (inactive),1.14 (inactive),-0.148 (inactive),-0.259 (inactive),-0.199 (inactive),-0.697,-0.0156,4.42 (inactive),0.823,-2.72,-4.94 (inactive),0.321 (inactive),0.275 (inactive)
CCCCC(O)C1C=CC2C(=O)NC(=O)C2N1Nc1ccc(Cl)cc1Cl (stereo not drawn),-2.57,-16.6 (active),-2.26 (inactive),-0.2 (inactive),0.546 (inactive),-5.12 (inactive),-0.818 (inactive),-1.31 (inactive),-2.01,-0.272,-0.0109 (inactive),-0.405,-0.565,-4.78 (inactive),-0.515 (inactive),-0.438 (inactive)
C=CC[C@]1(C(=O)NCCCOC)N=C(c2ccc(OCCCO)cc2)O[C@H]1c1ccccc1,0.998,-0.96 (inactive),0.619 (inactive),-0.205 (inactive),-0.661 (inactive),0.0543 (inactive),0.178 (inactive),0.735 (inactive),1.36,0.102,0.227 (inactive),0.659,-0.67,-6.7 (inactive),-0.132 (inactive),0.0245 (inactive)
O=C1OCCC/C=C\[C@H]2OC34C=CCN(Cc5ccccc5)C(=O)[C@H]3N(CCCCCO)C(=O)[C@@H]4C12 (stereo partly drawn),0.804,-1.08 (inactive),1.24 (inactive),-0.279 (inactive),-0.099 (inactive),-0.581 (inactive),0.691 (inactive),0.775 (inactive),1.16,-0.157,0.105 (inactive),-0.6,0.259,-5.04 (inactive),-0.312 (inactive),0.249 (inactive)
C=CCNC(=O)[C@H]1[C@@H]2C(=O)O[C@@H](c3ccccc3)[C@@H](c3ccccc3)N2[C@@H](c2ccc(O)cc2)[C@]12C(=O)Nc1ccc(C#CC3=CCCCC3)cc12,-0.118,-0.147 (inactive),-2.44 (inactive),0.018 (inactive),1.41 (inactive),1.87 (inactive),0.322 (inactive),0.628 (inactive),-5.43,-0.124,0.542 (inactive),0.785,-0.51,0.771 (inactive),-0.354 (inactive),-0.217 (inactive)
COCCOC(=O)N1C(=O)[C@@]2(c3cc(C#Cc4ccc(OC)cc4)ccc31)[C@H](C(=O)Nc1nc3ccccc3s1)[C@H]1C(=O)O[C@H](c3ccccc3)[C@H](c3ccccc3)N1[C@@H]2c1ccccc1OCCO,1.17,0.86 (inactive),1.34 (inactive),-0.882 (inactive),1.89 (inactive),0.972 (inactive),0.285 (inactive),0.376 (inactive),1.85,-0.221,0.71 (inactive),0.594,-1.96,3.56 (inactive),-0.338 (inactive),-0.538 (inactive)
C=CCC(OC(C)=O)[C@@H]1[C@@H](N(Cc2cc3ccccc3o2)C(=O)Cc2ccc(OC)cc2)c2cc(OCCCO)ccc2N1C(=O)Cc1ccc2ccccc2c1 (stereo partly drawn),-1.22,-0.379 (inactive),0.499 (inactive),0.65 (inactive),-0.17 (inactive),0.101 (inactive),-0.529 (inactive),-0.94 (inactive),-0.216,0.308,-0.324 (inactive),-0.375,-2.15,-1.62 (inactive),0.405 (inactive),0.517 (inactive)
C=CCC(OC(C)=O)[C@@H]1[C@@H](N(Cc2cc3ccccc3o2)C(=O)c2cccc3ccccc23)c2cc(OCCCO)ccc2N1C(=O)c1ccc2ccccc2c1 (stereo partly drawn),-1.18,-0.469 (inactive),-0.581 (inactive),0.0769 (inactive),-0.227 (inactive),-0.389 (inactive),-0.423 (inactive),-0.797 (inactive),-0.855,-0.146,0.0745 (inactive),-0.611,-2.65,-1.34 (inactive),-0.328 (inactive),-0.0311 (inactive)
